Results filed as inconclusive are left out. The source made the active and inactive calls. Calls come from the whole dose curve; as a rule, active = well fitted curve in the direction sought with a large enough effect; inconclusive = small, poorly fitted or top-dose-only effect, or another doubt; inactive = no such curve, though single readings can be large; an effect the other way counts as inactive or inconclusive.
Tests used:
[1] = P-glycoprotein substrates identified in KB-8-5-11 adenocarcinoma cell line, qHTS therapeutic library screen (AID 1346987); note: nearly all actives have a fitted effect of over 65% in size; note: potency is the fitted concentration of half-maximal effect; for activity change, negative = cytotoxicity: % is set by controls: 0 for no effect and ±100 for the full control effect
Method in brief: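 Human cervical adenocarcinoma KB-8-5-11 cells, selected in colchicine to over-express P-gp and assayed without it, were exposed for 72 h to titrated compounds. An ATP-based luminescent viability signal gave AC50.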

[2] = tested on: Zika virus NS2B-NS3 protease (linked construct); assay: Primary screen NINDS Rhodamine qHTS for Zika virus inhibitors (AID 1347160); note: nearly all actives have a fitted effect of over 55% in size
Method in brief: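 Aprotinin served as in-plate control. Conditions: 25 nM linked NS2B-NS3, pH 8.0 Tris buffer, titrated compounds, 15 min preincubation and 15 min reaction with 1.5 microM Rhod110 substrate at room temperature.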

[3] = Primary qHTS for inhibitors of nuclear receptor binding SET domain protein 2 (NSD2) in an isogenic RCH-ACV NSD2 p.E1099K mutant (9B) (AID 1645876); note: nearly all actives have a fitted effect of over 70% in size; note: potency is the fitted concentration of half-maximal effect
[4] = target: Phospholipid hydroperoxide glutathione peroxidase GPX4 (Homo sapiens) (UniProt P36969); assay: Primary qHTS Assay for Inhibitors of Recombinant Selenoprotein Glutathione Peroxidase 4 (GPX4) (AID 1845192); note: nearly all actives have a fitted effect of over 65% in size
Chain of Phospholipid hydroperoxide glutathione peroxidase GPX4 (Homo sapiens) (P36969 whole entry, looked up): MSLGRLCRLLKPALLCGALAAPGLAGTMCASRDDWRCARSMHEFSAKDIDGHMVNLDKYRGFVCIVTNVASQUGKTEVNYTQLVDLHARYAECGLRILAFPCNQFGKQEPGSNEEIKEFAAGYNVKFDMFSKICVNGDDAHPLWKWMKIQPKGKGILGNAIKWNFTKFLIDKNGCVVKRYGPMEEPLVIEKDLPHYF
Method in brief: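 NADPH consumption followed by fluorescence at 340/450 nm, t=0 and after 15 min at room temperature. Reaction started with cumene hydroperoxide (0.5 mM final) after 30 min compound–GPX4 preincubation; final 200 nM GPX4, 100 nM GR, 1 mM GSH, 0.5 mM NADPH.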

[5] = target: Luciferin 4-monooxygenase (Photinus pyralis) (UniProt P08659); assay: Primary firefly luciferase (FLuc) qHTS assay for identification of artifact compounds. (AID 1845220); settings: outcome: dose series up to 54.1 µM unless noted; note: nearly all actives have a fitted effect of over 60% in size
Method in brief: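 FLuc 10 nM; luciferin 10 uM; ATP 10 uM; Tris-acetate pH 7.6, Mg-acetate 10 mM; 15 min RT preincubation; 5 min reaction; luminescence.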

[6] = Primary fluorescence-based thiol-reactive (MSTI) qHTS assay for identification of artifact compounds. (AID 1845221);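 note: thiol-reactive compounds lower the probe fluorescence signal; nearly all actives have a fitted effect of over 65% in size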
Method in brief: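 MSTI probe at 4 uM final in 2% DMSO/PBS pH 7.4; compounds, 1 h at room temperature in dark. Fluorescence Ex/Em 525/598 nm, normalised to Acetyl-MSTI and MSTI, fitted to 4-parameter Hill.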

[7] = tested on: Nanoluciferase (engineered Oplophorus gracilirostris luciferase); assay: Primary Nanoluciferase (NLuc) qHTS assay for identification of artifact compounds. (AID 1845222);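 note: NLuc secreted into diluted conditioned medium of S16 cells; 0% = DMSO and -100% = no enzyme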
Method in brief: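 NLuc from S16 cell medium (1:55) plus test compounds, 15 min, room temperature. Luminescence after Nano-Glo (1:100) addition, 5 min.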

[8] = Primary redox qHTS assay for identification of artifact compounds. (AID 1845223);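 note: 0% = DMSO and 100% = reference compound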
Method in brief: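 Redox-cycling detection via DTT (250 uM final) oxidation coupled to Amplex Red (25 uM)/HRP (250 mU/mL) in HBSS. 15 min preincubation plus 30 min after DTT, room temperature. Ex/Em 525/598 nm; 4-parameter Hill fit against DMSO and 10 uM DA3003.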

JEG-3 = assay: Primary qHTS to identify gynecologic anti-cancer compounds using libraries of approved drugs and bioactive compounds (AID 1345084); settings: Gynecologic cancer cell panel viability, ATPlite luminescence, 48 h; series mostly up to 57.5 µM; note: % is set by controls: 0 for no effect and ±100 for the full control effect; nearly all actives have a fitted effect of over 55% in size
Method in brief: (§1)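 Cells, 1,000 per well, plated 16 h, then exposed 48 h at 37 C to compounds. Viability by ATPlite luminescence after 15 min at room temperature.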

OV90 = assay: as above; settings: Gynecologic cancer cell panel viability, ATPlite luminescence, 48 h; series mostly up to 57.5 µM
Method in brief: as §1

[9] = target: Calcium and integrin-binding protein 1 (Homo sapiens) (UniProt Q99828); assay: Primary qHTS for Identification of Calcium Integrin Binding Protein 1 (CIB1) Competitor (AID 1508620);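 note: GST tagged CIB1 binding a fluorescein labelled alphaIIb integrin peptide tracer; top concentration of the series differs between compounds; % is set by controls: 0 for no effect and ±100 for the full control effect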
Chain of Calcium and integrin-binding protein 1 (Homo sapiens) (Q99828 whole entry, looked up): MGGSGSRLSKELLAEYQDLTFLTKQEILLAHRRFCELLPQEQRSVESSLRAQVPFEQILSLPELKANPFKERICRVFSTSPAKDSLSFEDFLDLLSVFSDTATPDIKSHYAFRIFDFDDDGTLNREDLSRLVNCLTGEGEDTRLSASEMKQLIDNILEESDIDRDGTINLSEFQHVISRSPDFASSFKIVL
Method in brief: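 CIB1-GST (1 uM final) and compound incubated 15 min at room temperature before adding FITC-alphaIIb peptide tracer (100 nM final). Competition for binding read by fluorescence polarization (ex 480, em 540) after another 15 min at room temperature.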

[10] = target: Glutathione peroxidase 1 (Homo sapiens) (UniProt P07203); assay: Primary qHTS Assay for Inhibitors of Recombinant Selenoprotein Glutathione Peroxidase 1 (GPX1) (AID 1845191); note: nearly all actives have a fitted effect of over 65% in size
Chain of Glutathione peroxidase 1 (Homo sapiens) (P07203 whole entry, looked up): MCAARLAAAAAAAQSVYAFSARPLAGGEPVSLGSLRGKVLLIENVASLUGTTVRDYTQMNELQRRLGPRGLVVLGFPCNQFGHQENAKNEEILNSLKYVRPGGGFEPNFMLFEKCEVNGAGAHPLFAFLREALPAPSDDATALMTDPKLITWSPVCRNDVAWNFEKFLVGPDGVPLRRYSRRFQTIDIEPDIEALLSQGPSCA
Method in brief: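 NADPH consumption tracked by fluorescence at 340/450 nm between t=0 and t=15 min, room temperature. Final mix: 10 nM GPX1, 100 nM glutathione reductase, 1 mM GSH, 0.5 mM NADPH, 0.5 mM cumene hydroperoxide, 0.01% BSA; 30 min compound–enzyme preincubation.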

HaCat = assay: Cytotoxic Profiling of Annotated Libraries Using Quantitative High-Throughput Screening (AID 1296008); settings: Five cell lines viability, CellTiter-Glo ATP luminescence, 48-72 h; max response: stronger effect = lower value; note: nearly all actives have a fitted effect of over 60% in size; note: potency is the fitted concentration of half-maximal effect; for max response: % is set by controls: 0 for no effect and ±100 for the full control effect
Method in brief: (§2)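 Cytotoxicity was measured as CellTiter-Glo ATP luminescence, read after 10 min at room temperature. Compound treatment of the cells lasted 48 or 72 hr at 37 degrees Celsius in a qHTS format.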

CASKI = assay: Primary qHTS to identify gynecologic anti-cancer compounds using libraries of approved drugs and bioactive compounds (AID 1345084); settings: Gynecologic cancer cell panel viability, ATPlite luminescence, 48 h; series mostly up to 57.5 µM; note: % is set by controls: 0 for no effect and ±100 for the full control effect; nearly all actives have a fitted effect of over 55% in size
Method in brief: as §1

Tov-21-G = assay: as above; settings: Gynecologic cancer cell panel viability, ATPlite luminescence, 48 h; series mostly up to 57.5 µM
Method in brief: as §1

KB-3-1 = assay: Cytotoxic Profiling of Annotated Libraries Using Quantitative High-Throughput Screening (AID 1296008); settings: Five cell lines viability, CellTiter-Glo ATP luminescence, 48-72 h; max response: stronger effect = lower value; note: nearly all actives have a fitted effect of over 60% in size; note: potency is the fitted concentration of half-maximal effect; for max response: % is set by controls: 0 for no effect and ±100 for the full control effect
Method in brief: as §2

Cc1sc2c(c1C)C(c1ccc(Cl)cc1)=NC(CC(=O)OC(C)(C)C)c1nnc(C)n1-2 (stereo not drawn)
active: Potency [1] 1.16 µM | Potency [3] 0.183 µM
inactive: Potency [2] | Potency [4] | outcome [5] | Potency [6] | Potency [7] | Potency [8] | Potency (JEG-3) | Potency (OV90)

C=C1[C@@H](O)[C@]2(O)OC[C@]34C2[C@]2(C)C(C[C@H]3OC(=O)[C@H](O)[C@@]14O)C(C)=CC(=O)[C@H]2O (stereo partly drawn)
inactive: Potency [1] | Potency [2] | Potency [9] | Potency [10] | outcome [5] inactive [at 25.7 µM] | Potency [6] | Potency [7] | Potency [8] | max response (HaCat) 3.98% | Potency (CASKI) | Potency (JEG-3) | Potency (OV90) | Potency (Tov-21-G)
active: Potency [3] 4.47 µM

COc1ccc(C23CCC(=O)C=C2N(C)CC3)cc1OC (stereo not drawn)
inactive: Potency [1] | Potency [2] | Potency [9] | Potency [3] | Potency [10] | Potency [4] | outcome [5] | Potency [6] | Potency [7] | Potency [8] | max response (KB-3-1) -13% | Potency (OV90) | Potency (Tov-21-G)

C[C@@H]1Cc2c(Cl)cc(C(=O)N[C@@H](Cc3ccccc3)C(=O)O)c(O)c2C(=O)O1
inactive: Potency [2] | Potency [9] | outcome [5] | Potency [6] | Potency [7] | Potency [8] | outcome (HaCat) | Potency (CASKI) | Potency (JEG-3) | Potency (OV90) | Potency (Tov-21-G)
active: Potency [3] 8.98 µM

C[C@]12CC[C@H](OC3OC(CO)C(O)C(O)C3OC3OC(CO)C(O)C(O)C3O)C[C@@H]1CC[C@@H]1C2CC[C@]2(C)[C@@H](C3=CC(=O)OC3)CC[C@]12O (stereo partly drawn)
inactive: Potency [2] | Potency [9] | Potency [10] | Potency [4] | outcome [5] | Potency [6] | Potency [7] | Potency [8] | max response (HaCat) -2.72% | max response (KB-3-1) 6.08% | Potency (CASKI) | Potency (JEG-3) | Potency (OV90)
active: Potency [3] 4.3 µM

Cc1sc2c(c1C)C(c1ccc(Cl)cc1)=N[C@@H](CC(=O)Nc1ccc(O)cc1)c1nnc(C)n1-2
active: Potency [3] 0.0615 µM
inactive: Potency [2] | Potency [10] | Potency [4] | activity change, negative = thiol reactive [6] 36.2% [at 11.5 µM] | activity, negative = inhibition [7] -3.15% [at 11.6 µM] | outcome (HaCat) | activity change, negative = cytotoxicity (JEG-3) -12.8% [at 11.6 µM]

CC1=CC2/C=C(\C)CCC(O)C(O)/C=C/C(=O)C23C(=O)NC(CC(C)C)C3C1C (stereo not drawn)
inactive: Potency [2] | Potency [10] | Potency [4] | outcome [5] | Potency [6] | Potency [7] | Potency [8] | Potency (Tov-21-G)
active: Potency [3] 2.24 µM

NNC(=O)c1nn(Cc2ccc(Cl)cc2Cl)c2ccccc12
inactive: Potency [2] | Potency [9] | Potency [10] | Potency [4] | outcome [5] | Potency [6] | Potency [7] | Potency [8] | max response (HaCat) 3.64% | max response (KB-3-1) -14.6% | Potency (CASKI) | Potency (JEG-3) | Potency (OV90)

C/C=C(/C)C(=O)O[C@H]1[C@@H]2[C@H](C)C(=O)O[C@@H]2C[C@@H](C)[C@@H]2C=CC(=O)[C@]21C
active: Potency [3] 12.7 µM
inactive: Potency [2] | Potency [9] | Potency [10] | Potency [4] | outcome [5] | Potency [6] | Potency [7] | Potency [8] | max response (HaCat) -11.7% | Potency (JEG-3) | Potency (Tov-21-G)

CC[C@H]1/C=C\C=C/C[C@@H](C)[C@H](O)[C@@](C)(O)C(=O)[C@@H](C)[C@H](O)[C@@H](C)C(=O)[C@@H](C)[C@H](O)[C@@H](C)/C=C\C(=O)O[C@@H]2[C@H](C)[C@H](CC1)O[C@]1(CC[C@H](C)[C@H](C[C@@H](C)O)O1)[C@H]2C
inactive: Potency [2] | Potency [9] | Potency [10] | Potency [4] | outcome [5] | Potency [6] | Potency [7] | Potency [8] | Potency (CASKI) | Potency (OV90) | Potency (Tov-21-G)
active: Potency [3] 0.742 µM

Cc1ncc(OC[C@@]2(c3cccc(F)c3)C[C@H]2C(=O)Nc2ccc(F)cn2)c(C)n1
inactive: Potency [9] | Potency [3] | Potency [10] | Potency [4] | outcome (HaCat)

Cc1cccc(NC(=O)c2ccc(C(F)(F)F)cc2C(=O)O)n1
inactive: Potency [1] | Potency [2] | Potency [9] | Potency [3] | Potency [10] | Potency [4] | outcome [5] | Potency [6] | Potency [7] | Potency [8] | outcome (HaCat) | outcome (KB-3-1) | Potency (CASKI) | Potency (OV90)

C/C1=C/[C@@H](C)C/C=C/[C@H]2[C@@H]3O[C@]3(C)[C@@H](C)[C@H]3[C@H](Cc4c[nH]c5ccccc45)NC(=O)[C@]32C(=O)/C=C\C(=O)[C@@H]1O
active: Potency [3] 3.99 µM | Potency (KB-3-1) 7.96 µM
inactive: Potency [2] | Potency [9] | Potency [10] | Potency [4] | outcome [5] | Potency [7] | Potency [8] | Potency (CASKI) | Potency (JEG-3) | Potency (OV90) | Potency (Tov-21-G)

C/C=C(\C)C(=O)O[C@@H]1[C@@H](C)[C@]2(O)C3C=C(C)C(=O)[C@@]3(O)CC(CO)=C[C@H]2C2C(C)(C)[C@@]21OC(=O)C(C)CC (stereo partly drawn)
inactive: Potency [1] | Potency [2] | Potency [9] | Potency [10] | Potency [4] | outcome [5] | Potency [6] | Potency [7] | Potency [8] | outcome (HaCat) | outcome (KB-3-1) | Potency (CASKI) | Potency (OV90) | Potency (Tov-21-G)

— PubChem BioAssay (NCATS)
